# Inconclusive results are not listed. A number with no mark means an inactive call. The source made the active and inactive calls. Calls come from the whole dose curve; as a rule, active = well fitted curve in the direction sought with a large enough effect; inconclusive = small, poorly fitted or top-dose-only effect, or another doubt; inactive = no such curve, though single readings can be large or run the other way.
# Assay: qHTS Assay for Identifying Gametocytocidal Compounds (AID 743244);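 for max response: actives lower the fluorescent signal which means gametocytes are killed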
# Conditions: P. falciparum 3D7 stage III-V gametocytes, alamarBlue, 72 h; max response: active compounds read low
# In short: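 Compounds are pinned into medium, gametocytes (stage III–V, 3D7, 20,000 cells/well) added, and plates held 72 h at 37 °C in 5% CO2. AlamarBlue follows for 24 h before fluorescence reading.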
# % is set by controls: 0 for no effect and ±100 for the full control effect; potency is the fitted concentration of half-maximal effect.
SMILES,max response [%],Potency
N[C@@H](Cc1ccc(F)cc1)C(=O)O,19.5,–
NCC(O)C1CCCCCCC1 (centres undefined),18.9,–
O=C(O)c1cc2cc(F)ccc2[nH]1,5.51,–
Cn1cc(C(=O)OCC2CCN(CCNS(C)(=O)=O)CC2)c2ccccc21,28.9,–
Cc1ccc2c(c1)C(N1CCN(C)CC1)=Nc1cccnc1N2,23,–
CNCCc1cnc(CCC(c2ccccc2)c2ccccc2)[nH]1,–,1260 nM (active)
Cc1cccc(C(=O)NCN2CCN(c3ccccc3C#N)CC2)c1,20.6,–
N[C@@H](CCCC(=O)O)C(=O)O,28.3,–
CCCCCCC(=O)OC1CC(C)(C)NC(C)(C)C1,-4.67,–
COCc1nc2c([nH]1)c(=O)n(C)c(=O)n2CC(C)C,28.7,–
CCCCCCCCCC(=O)NC(CN1CCOCC1)[C@H](O)c1ccccc1 (some centres undefined),–,3550 nM (active)
CCCCC[C@H](CC(=O)NO)C(=O)N[C@H](C(=O)N1CCC[C@H]1CO)C(C)C,14.1,–
NC(N)=N[C@@H](CCC(=O)O)C(=O)O,-1.42,–
COc1ccccc1N1CCN(CCCCNC(=O)c2ccc3ccccc3c2)CC1,17.6,–
O=c1cc(-c2ccccc2)[nH]c2nc(Cl)ccc12,-6.09,–
CC1CNCCN1S(=O)(=O)c1cccc2cnccc12 (centres undefined),22.5,–
CC1C(=O)N(C)C(=O)c2nc[nH]c21 (centres undefined),38.8,–
c1ccc2c(c1)CC(N1CCN(c3cccc4c3OCCO4)CC1)C2,9.97,–
CN1C2CCC1CC(OC(c1ccccc1)c1ccccc1)C2 (centres undefined),31,–
CC(C)(C)c1ccc(/C=C/C(=O)Nc2ccc3c(c2)OCCO3)cc1,13.4,–
OC[C@H]1O[C@@H](n2cnc3cncnc32)[C@H](O)[C@@H]1O,19.7,–
C/C(=C\c1ccc(C(=O)O)cc1)c1ccc2c(c1)C(C)(C)CCC2(C)C,19.4,–
Clc1nccc2c1ccc1ccccc12,7.1,–
O=c1ccn([C@@H]2O[C@H](COP(=O)(O)OP(=O)(O)O)[C@@H](O)[C@H]2O)c(=O)[nH]1,17.2,–
